# How the values were obtained:
# Assay in all cases: DAPPL (digital affinity profiling via proximity ligation, sequencing); 10 mM Tris-HCl pH 7.5, 50 mM NaCl, 1 mM DTT, 4% glycerol, room temperature, 30 min; GST-TFs on glutathione beads, 16-mer random dsDNA library, 0.1% formaldehyde crosslink after washing; high values mean tight binding
# Settings in all cases: protein: recombinant; tags: N-terminal GST; dsDNA, one strand shown
# FLI1 = target: T1, FLI1 (Homo sapiens, UniProt Q01543 1-452)
# T1 sequence: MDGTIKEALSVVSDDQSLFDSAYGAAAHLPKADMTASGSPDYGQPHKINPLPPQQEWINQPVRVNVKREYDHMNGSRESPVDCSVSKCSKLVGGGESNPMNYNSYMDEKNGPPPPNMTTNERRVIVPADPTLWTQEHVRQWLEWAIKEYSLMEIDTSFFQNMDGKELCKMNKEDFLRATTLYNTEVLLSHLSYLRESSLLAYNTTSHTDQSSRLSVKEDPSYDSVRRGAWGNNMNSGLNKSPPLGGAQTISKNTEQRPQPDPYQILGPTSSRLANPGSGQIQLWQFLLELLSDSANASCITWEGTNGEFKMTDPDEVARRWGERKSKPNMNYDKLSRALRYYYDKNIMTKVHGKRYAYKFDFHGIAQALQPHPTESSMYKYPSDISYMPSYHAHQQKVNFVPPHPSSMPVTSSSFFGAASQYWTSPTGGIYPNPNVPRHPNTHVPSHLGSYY
# Procedure, shortened: (§1)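 Pools were built from human transcription factors expressed in yeast as GST fusions, captured on glutathione beads and DNA-barcoded, along with a tag-only sample. Incubation with 200 nmole of a 16-mer random double-stranded DNA library lasted 30 min at room temperature in Tris/NaCl/DTT/glycerol buffer, and was followed by washing, 0.1% formaldehyde crosslinking, proximity ligation, PCR amplification and Illumina NextSeq500 sequencing. Binding signal is the quotient of each hexamer's read frequency for a factor and its frequency for the tag-only sample.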
# ELK1 = target: T2, ELK1 (Homo sapiens, UniProt P19419 1-428)
# T2 sequence: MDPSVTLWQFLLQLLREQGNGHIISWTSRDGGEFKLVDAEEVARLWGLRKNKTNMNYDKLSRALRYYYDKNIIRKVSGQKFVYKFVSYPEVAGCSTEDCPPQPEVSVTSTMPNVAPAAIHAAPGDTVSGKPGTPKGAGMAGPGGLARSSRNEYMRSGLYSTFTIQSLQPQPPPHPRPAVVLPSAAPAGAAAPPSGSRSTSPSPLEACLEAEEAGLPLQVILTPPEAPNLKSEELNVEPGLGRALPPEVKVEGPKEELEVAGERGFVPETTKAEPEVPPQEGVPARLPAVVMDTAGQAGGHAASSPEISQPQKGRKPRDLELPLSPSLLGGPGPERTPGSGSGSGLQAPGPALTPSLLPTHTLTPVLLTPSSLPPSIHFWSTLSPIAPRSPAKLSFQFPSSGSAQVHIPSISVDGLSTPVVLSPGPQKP
# Procedure, shortened: as §1
# GABPA = target: T3, GABPA (Homo sapiens, UniProt Q06546 1-454)
# T3 sequence: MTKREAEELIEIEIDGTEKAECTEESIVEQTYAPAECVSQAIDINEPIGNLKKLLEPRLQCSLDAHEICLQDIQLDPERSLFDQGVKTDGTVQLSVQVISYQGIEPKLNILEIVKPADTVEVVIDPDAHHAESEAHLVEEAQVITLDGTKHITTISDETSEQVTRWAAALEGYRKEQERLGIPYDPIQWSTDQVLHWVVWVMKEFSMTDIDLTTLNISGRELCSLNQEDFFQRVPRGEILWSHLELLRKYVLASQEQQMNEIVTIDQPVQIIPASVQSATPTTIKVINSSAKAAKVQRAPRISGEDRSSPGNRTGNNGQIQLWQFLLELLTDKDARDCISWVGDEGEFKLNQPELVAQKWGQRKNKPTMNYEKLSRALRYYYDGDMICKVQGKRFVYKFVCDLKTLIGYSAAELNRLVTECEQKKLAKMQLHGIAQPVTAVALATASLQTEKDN
# Procedure, shortened: as §1
# ERG = target: T4, ERG (Homo sapiens, UniProt P11308 1-479)
# T4 sequence: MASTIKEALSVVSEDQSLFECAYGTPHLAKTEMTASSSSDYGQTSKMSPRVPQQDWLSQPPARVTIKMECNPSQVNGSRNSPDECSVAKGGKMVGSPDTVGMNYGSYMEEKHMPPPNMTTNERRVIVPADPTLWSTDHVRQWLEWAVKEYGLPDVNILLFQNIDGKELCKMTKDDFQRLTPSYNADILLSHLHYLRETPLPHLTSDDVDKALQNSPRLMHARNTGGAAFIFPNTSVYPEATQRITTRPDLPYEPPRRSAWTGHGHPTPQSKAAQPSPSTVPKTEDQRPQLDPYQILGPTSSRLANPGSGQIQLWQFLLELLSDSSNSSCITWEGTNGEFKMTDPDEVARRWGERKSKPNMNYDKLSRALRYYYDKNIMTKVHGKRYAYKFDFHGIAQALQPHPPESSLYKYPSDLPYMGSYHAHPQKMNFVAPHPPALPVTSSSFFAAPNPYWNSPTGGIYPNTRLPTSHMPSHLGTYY
# Procedure, shortened: as §1
# ELF1 = ELF1 (Homo sapiens, UniProt P32519 1-619)
# Sequence of ELF1 (P32519 whole entry): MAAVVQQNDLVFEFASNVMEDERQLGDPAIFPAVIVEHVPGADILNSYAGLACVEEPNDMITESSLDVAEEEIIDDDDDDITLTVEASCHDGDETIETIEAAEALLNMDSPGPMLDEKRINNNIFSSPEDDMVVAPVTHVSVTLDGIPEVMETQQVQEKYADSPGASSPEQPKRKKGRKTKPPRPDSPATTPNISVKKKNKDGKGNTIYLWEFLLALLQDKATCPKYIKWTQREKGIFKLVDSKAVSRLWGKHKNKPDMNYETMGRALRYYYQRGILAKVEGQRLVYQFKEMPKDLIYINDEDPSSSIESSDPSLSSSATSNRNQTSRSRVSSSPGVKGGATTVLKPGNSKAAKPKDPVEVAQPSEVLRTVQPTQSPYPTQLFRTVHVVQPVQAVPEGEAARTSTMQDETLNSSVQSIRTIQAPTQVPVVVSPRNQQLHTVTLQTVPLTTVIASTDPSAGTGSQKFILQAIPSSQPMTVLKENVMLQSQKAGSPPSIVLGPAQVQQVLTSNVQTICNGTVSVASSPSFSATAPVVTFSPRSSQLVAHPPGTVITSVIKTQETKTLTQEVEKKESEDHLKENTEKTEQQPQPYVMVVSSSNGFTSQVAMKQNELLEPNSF
# Procedure, shortened: as §1
# EHF = target: T5, EHF (Homo sapiens, UniProt Q9NZC4 1-300)
# T5 sequence: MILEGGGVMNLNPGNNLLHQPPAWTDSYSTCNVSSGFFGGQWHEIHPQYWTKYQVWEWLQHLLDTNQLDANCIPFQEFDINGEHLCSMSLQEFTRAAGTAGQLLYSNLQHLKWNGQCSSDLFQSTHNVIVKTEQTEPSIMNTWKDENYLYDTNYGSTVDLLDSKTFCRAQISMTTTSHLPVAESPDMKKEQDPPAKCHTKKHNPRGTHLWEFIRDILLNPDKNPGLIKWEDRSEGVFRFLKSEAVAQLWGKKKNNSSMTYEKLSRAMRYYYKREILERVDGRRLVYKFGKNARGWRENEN
# Procedure, shortened: as §1
# SPI1 = SPI1 (Homo sapiens, UniProt P17947 1-270)
# Procedure, shortened: as §1
# SPIB = SPIB (Homo sapiens, UniProt Q01892 1-262)
# Sequence of SPIB (Q01892 whole entry): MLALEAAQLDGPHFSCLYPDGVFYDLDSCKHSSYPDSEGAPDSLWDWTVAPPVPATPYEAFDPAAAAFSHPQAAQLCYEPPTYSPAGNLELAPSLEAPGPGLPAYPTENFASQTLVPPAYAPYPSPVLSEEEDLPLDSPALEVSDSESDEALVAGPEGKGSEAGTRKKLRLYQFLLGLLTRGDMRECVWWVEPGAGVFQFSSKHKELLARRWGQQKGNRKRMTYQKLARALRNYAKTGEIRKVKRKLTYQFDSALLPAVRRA
# Procedure, shortened: as §1
# ELK3 = target: T6, ELK3 (Homo sapiens, UniProt P41970 1-407)
# T6 sequence: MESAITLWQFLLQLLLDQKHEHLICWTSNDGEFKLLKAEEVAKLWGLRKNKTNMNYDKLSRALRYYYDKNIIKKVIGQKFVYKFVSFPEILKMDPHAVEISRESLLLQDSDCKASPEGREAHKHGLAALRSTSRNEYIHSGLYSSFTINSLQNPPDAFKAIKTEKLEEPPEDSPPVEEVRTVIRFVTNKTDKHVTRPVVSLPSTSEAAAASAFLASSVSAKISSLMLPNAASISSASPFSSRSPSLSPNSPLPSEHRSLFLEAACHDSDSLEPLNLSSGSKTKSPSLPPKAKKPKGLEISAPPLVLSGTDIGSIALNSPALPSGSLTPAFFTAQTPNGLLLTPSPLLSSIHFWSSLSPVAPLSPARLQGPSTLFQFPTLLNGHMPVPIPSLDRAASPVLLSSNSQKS
# Procedure, shortened: as §1
Sequence,binding signal (FLI1),binding signal (ELK1),binding signal (GABPA),binding signal (ERG),binding signal (ELF1),binding signal (EHF),binding signal (SPI1),binding signal (SPIB),binding signal (ELK3)
TTTCCC,"1.65 fold enrichment (6-mer frequency, TF over GST control)","1.69 fold enrichment (6-mer frequency, TF over GST control)","1.76 fold enrichment (6-mer frequency, TF over GST control)","1.88 fold enrichment (6-mer frequency, TF over GST control)","1.61 fold enrichment (6-mer frequency, TF over GST control)","1.69 fold enrichment (6-mer frequency, TF over GST control)","1.69 fold enrichment (6-mer frequency, TF over GST control)","1.81 fold enrichment (6-mer frequency, TF over GST control)","1.75 fold enrichment (6-mer frequency, TF over GST control)"
AGTGCT,"1.47 fold enrichment (6-mer frequency, TF over GST control)","1.36 fold enrichment (6-mer frequency, TF over GST control)","1.29 fold enrichment (6-mer frequency, TF over GST control)","1.37 fold enrichment (6-mer frequency, TF over GST control)","1.4 fold enrichment (6-mer frequency, TF over GST control)","1.4 fold enrichment (6-mer frequency, TF over GST control)","1.91 fold enrichment (6-mer frequency, TF over GST control)","1.53 fold enrichment (6-mer frequency, TF over GST control)","1.59 fold enrichment (6-mer frequency, TF over GST control)"
CTAATT,"1.35 fold enrichment (6-mer frequency, TF over GST control)","1.2 fold enrichment (6-mer frequency, TF over GST control)","1.33 fold enrichment (6-mer frequency, TF over GST control)","1.36 fold enrichment (6-mer frequency, TF over GST control)","1.43 fold enrichment (6-mer frequency, TF over GST control)","1.33 fold enrichment (6-mer frequency, TF over GST control)","1.3 fold enrichment (6-mer frequency, TF over GST control)","1.37 fold enrichment (6-mer frequency, TF over GST control)","1.4 fold enrichment (6-mer frequency, TF over GST control)"

# From PMC7862700, “An all-to-all approach to the identification of sequence-specific readers for epigenetic DNA modifications on cytosine”
